Some test systems named below: DU-145 prostate; K-562 leukemia; MALME-3M melanoma; MDA-MB-231 breast; RXF 393 renal; SF-268 CNS; SF-295 CNS; SF-539 CNS; UACC-257 melanoma; M14 melanoma.
Assay in all cases: NCI-60 one-dose screen, 48 h (100 = growth as untreated, 0 = no growth, -100 = all killed)
What all share (conditions): 10 µM unless noted

Molecules are shown by their SMILES. The panel holds about 83,000 compounds, 20% with a hit somewhere; the sample as a whole holds those more often.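 The test compound was applied at a single concentration to cells in 96-well plates for 48 hours, and percent growth was recorded.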 Values without a mark were called inactive. Active and inactive are the calls of the source. Rule for the calls: active = growth percent below 10; inactive = the rest.

As for `CCCCC[C@@H]1Cc2cc(O)c(C(=O)O)c3c2[C@H](C[C@]2(OC[C@@H](CC(=O)[C@@](C)(CC)C(=O)OC)[C@@H]2C)O3)O1`, the growth with DU-145 prostate is 120%; in the assay on K-562 leukemia it was 117%; with MALME-3M melanoma, 104%; with MDA-MB-231 breast it was 100%; in the assay on RXF 393 renal, 119%; in the assay with SF-268 CNS, 108%. The growth in the assay with SF-295 CNS was 121%; in the assay on SF-539 CNS it was 100%; in the assay on UACC-257 melanoma, 87.6%; in the assay with M14 melanoma, 119%.
With `CN1CCN(c2ccc(NC(=O)c3nc4ccc5[nH]ncc5c4c4c3CCCC4)cc2C(F)(F)F)CC1`, the growth was -27.9% (active) in the assay on DU-145 prostate; 7.04% (active) in the assay with K-562 leukemia; 33.1% in the assay with MALME-3M melanoma; 45.8% in the assay on MDA-MB-231 breast; 72.3% with RXF 393 renal; 78% in the assay with SF-268 CNS. Moreover, the growth is 97.9% in the assay on SF-295 CNS, 89.6% in the assay with SF-539 CNS, 98.7% with UACC-257 melanoma and 79.5% in the assay with M14 melanoma.
Take `COC(=O)c1c2c(c(C)[n+]([O-])c1C)C(=O)C=C(NCc1ccc(Br)cc1)C2=O`: the growth in the assay on DU-145 prostate is -87.7% (active); in the assay on K-562 leukemia it was 2.51% (active); in the assay with MALME-3M melanoma, -97.9% (active); with MDA-MB-231 breast, -4.67% (active); in the assay with RXF 393 renal it was -46.1% (active); with SF-268 CNS, -43.7% (active). Further, the growth is -97.9% (active) in the assay on SF-295 CNS, -86.8% (active) in the assay on SF-539 CNS, -80.6% (active) in the assay on UACC-257 melanoma and -83.9% (active) in the assay on M14 melanoma.
As to `Cc1ccc(-c2nc(N3CCNCC3)c3oc(-c4ccccc4)nc3n2)cc1`, the growth with DU-145 prostate is -93.1% (active); in the assay on K-562 leukemia, -73.3% (active); in the assay on MALME-3M melanoma it was -29.5% (active); in the assay with MDA-MB-231 breast, -79.2% (active); in the assay on RXF 393 renal it was -74.1% (active); in the assay on SF-268 CNS, 7.93% (active). Moreover, the growth with SF-295 CNS is -23.2% (active); in the assay on SF-539 CNS it was -91% (active); in the assay with UACC-257 melanoma, 91.2%; with M14 melanoma it was -92.3% (active).
For the compound `CN1CCN(Cc2ccc3c(NNC(=O)c4ccccc4)nc4cc(F)ccc4n23)CC1`, the growth with DU-145 prostate is 27.1%; in the assay on K-562 leukemia, 13.6%; with MALME-3M melanoma, 23.5%; in the assay on MDA-MB-231 breast, 43.2%; with RXF 393 renal it was 39%; with SF-268 CNS, 19.9%. Also, the growth with SF-295 CNS is 16.2%; with SF-539 CNS, 10.8%; with UACC-257 melanoma, 11.8%; in the assay on M14 melanoma, 3.61% (active).
For `C#Cc1cccc(Nc2ncnc3ccc(-c4cnc(N)nc4)cc23)c1`, the growth in the assay with DU-145 prostate is 18.9%; in the assay on K-562 leukemia, 53.2%; in the assay on MALME-3M melanoma, 9.03% (active); with MDA-MB-231 breast, 12.8%; in the assay with RXF 393 renal it was -15.3% (active); with SF-268 CNS, 32.7%. Further, the growth was 26.2% with SF-295 CNS, 32.4% with SF-539 CNS, 80.7% with UACC-257 melanoma and 36.8% in the assay with M14 melanoma.
As to `COc1cc(NC(C)CCCNC(C)C)c2ncccc2c1OC` (stereo not given), the growth in the assay on DU-145 prostate is 113%; in the assay on K-562 leukemia, 104%; in the assay on MALME-3M melanoma it was 105%; in the assay on MDA-MB-231 breast, 89%; in the assay with RXF 393 renal, 95%; in the assay with SF-268 CNS it was 105%. Moreover, the growth is 99.9% in the assay on SF-295 CNS, 85.6% in the assay on SF-539 CNS, 107% with UACC-257 melanoma and 97% in the assay on M14 melanoma.
With `CCOC(=O)C(=Cc1cccc(Cl)c1)C(=O)OCC`, the growth was 28% with DU-145 prostate; -11.1% (active) with K-562 leukemia; -27.5% (active) in the assay on MALME-3M melanoma; 1.37% (active) with MDA-MB-231 breast; -27.8% (active) in the assay on RXF 393 renal; 26.4% in the assay on SF-268 CNS. In addition, the growth with SF-295 CNS is 77.2%; with SF-539 CNS it was 9.28% (active); with UACC-257 melanoma, 26.1%; with M14 melanoma, 11.9%.
Consider `CCCC(O)Cn1ncc(C(=O)OCC)c1NC(=O)NCc1ccccc1F` (stereo not given), for which the growth in the assay on DU-145 prostate is 99.7%; in the assay with K-562 leukemia, 66.7%; in the assay on MALME-3M melanoma, 98.9%; in the assay with MDA-MB-231 breast, 91.3%; in the assay with RXF 393 renal, 101%; in the assay on SF-268 CNS, 96.3%. Besides, the growth in the assay on SF-295 CNS is 89.9%; in the assay with SF-539 CNS, 107%; in the assay on UACC-257 melanoma, 72.4%; with M14 melanoma, 93.1%.
Take `CO[C@H]1/C=C(/C)CCC[C@H](C)[C@H](O)[C@@H](C)C(=O)C(C)(C)[C@@H](O)CC(=O)O[C@@H]1/C(C)=C/c1csc(C)n1`: the growth in the assay with DU-145 prostate is -48.1% (active); in the assay on K-562 leukemia, 13.9%; in the assay with MALME-3M melanoma, 45.2%; in the assay on MDA-MB-231 breast, 10.3%; with RXF 393 renal, -23.4% (active); in the assay on SF-268 CNS it was 36.5%. In addition, the growth is -17.8% (active) in the assay on SF-295 CNS, 1.38% (active) in the assay on SF-539 CNS, 56.2% with UACC-257 melanoma and 3.27% (active) in the assay with M14 melanoma.
Consider `CCCCC(=O)c1ccco1`, for which the growth in the assay on DU-145 prostate was 98.6%; in the assay on K-562 leukemia, 104%; in the assay on MALME-3M melanoma, 103%; in the assay with MDA-MB-231 breast, 98.7%; in the assay with RXF 393 renal, 97.6%; in the assay on SF-268 CNS it was 96%. For the same compound, the growth in the assay on SF-295 CNS is 101%; in the assay on SF-539 CNS, 99.5%; with UACC-257 melanoma it was 105%; in the assay with M14 melanoma, 90.6%.
Regarding `O=C1/C(=C/c2ccc(Cl)cc2)COc2ccc(O)c(O)c21`, the growth is 21.4% in the assay on DU-145 prostate; 13.1% in the assay with K-562 leukemia; 7.38% (active) with MALME-3M melanoma; -17.8% (active) in the assay with MDA-MB-231 breast; 9.7% (active) in the assay on RXF 393 renal; -0.809% (active) in the assay on SF-268 CNS. In addition, the growth in the assay on SF-295 CNS is 77.1%; in the assay with SF-539 CNS, -76% (active); with UACC-257 melanoma, 10.1%; with M14 melanoma, 30.9%.
Regarding `CC1(C)CC[C@]2(c3nnc(-c4ccncc4)o3)CC[C@H]3C(=CC[C@H]4[C@@]3(C)CC[C@H]3C(C)(C)C(=O)CC[C@]43C)[C@@H]2C1`, the growth was 86.3% in the assay on DU-145 prostate; 40.8% with K-562 leukemia; 86.9% in the assay on MALME-3M melanoma; 72.8% with MDA-MB-231 breast; 79% with RXF 393 renal; 81.4% in the assay on SF-268 CNS. In addition, the growth with SF-295 CNS is 89.7%; with SF-539 CNS, 76.3%; in the assay on UACC-257 melanoma, 70.6%; in the assay on M14 melanoma it was 84%.

Source of the values: PubChem BioAssay (NCI).
